In all, about 52,000 compounds went through this assay and about 4,300 (8.3%) were called active. The full list was thinned out, with actives kept by preference. A number with no mark means an inactive call. Cut-off read from the data, not from the text of the source: active = survival mostly below about 52% (no sharp cut-off); inactive = mostly above about 56%.
What follows are compounds tested on DeltatarO mutant (assay: growth inhibition of S. aureus wild type versus tarO mutant, primary screen, teichoic acid synthesis inhibitors, RN4220, OD600 (AID 463173)). Conditions: OD600, 18 h, hits give low values, screened at 18.75 µg/mL (by protocol).

SMILES	survival
CC(CNC(=O)c1csc2c1CCCCC2)c1ccccc1 (configuration not stated)	-1% (active)
Cc1ccc(OCCSc2nnc(-c3cccs3)o2)cc1Cl	45% (active)
O=C(c1ccco1)c1cn(CCOc2ccc(Cl)cc2)c2ccccc12	78%
COc1ccc(-n2c(=O)c3c4c(sc3n3c(SCCC(C)C)nnc23)COC(C(C)C)C4)cc1 (configuration not stated)	59%
Cc1ccc(CNC(=O)CSc2ncc(S(=O)(=O)c3ccc(C)c(Cl)c3)c(=O)[nH]2)cc1	77%
Cc1cc(Br)ccc1NC(=O)C1CCN(S(=O)(=O)c2cccc3nsnc23)CC1	115%
Cc1ccc(CSc2ncc(Cl)c(C(=O)Nc3nc4ccc(C)cc4s3)n2)cc1	53%
O=C1N(Cc2ccccc2)c2ccccc2C1(O)c1c[nH]c2ccccc12 (configuration not stated)	55%
CCCOc1ccc(CN2C(=O)C(=O)c3cccc(C)c32)cc1	39% (active)
Cc1cccc(NC(=O)Cn2c(=O)ccc3cc(S(=O)(=O)N4CCCC4)ccc32)c1C	105%
COc1ccc(S(=O)(=O)Nc2cc3c(C(=O)OC(C)C)c(C)oc3c3ccccc23)cc1	38% (active)
CN(C)c1ccc(CNS(=O)(=O)c2ccc3[nH]c4c(c3c2)CCCCC4)cc1	84%
CCOC(=O)c1cc2occc2n1C(C)C(=O)OCC (configuration not stated)	80%
CCN1Cc2cccc(C(=O)Nc3ccc(F)cc3)c2C1=O	129%
CCOc1ccc2c(c1)c(=O)c(C(=O)c1ccc(CC)cc1)cn2CC(=O)Nc1ccccc1C	70%
CCOc1ccc(-n2c(-c3ccc(C)cc3)nc3c(cnn3-c3ccccc3)c2=O)cc1	42% (active)

SMILES	survival
O=c1oc2cc(Br)ccc2n1CO	105%
Cc1cccc(-c2nc(S(=O)(=O)c3ccccc3)c(N3CCN(c4ccccc4)CC3)o2)c1	112%
CCn1nc(-c2ccccc2)c(-c2ccccc2)c(C(=O)Nc2nc(C)c(C(C)=O)s2)c1=O	53%
COc1cccc(CN(C(=O)c2oc3ccc(Br)cc3c2C)C2CCS(=O)(=O)C2)c1 (configuration not stated)	40% (active)
O=S(=O)(Nc1ccc(-c2ccc(N3CCCC3)nn2)cc1)c1ccc(C(F)(F)F)cc1	72%
CC(=O)c1ccc(NC(=O)CN(C)S(=O)(=O)c2cc3c(cc2Cl)NC(=O)CO3)cc1	72%
CN1CCN(C(c2cccc(Br)c2)c2sc3nc(-c4ccco4)nn3c2O)CC1 (configuration not stated)	70%
COC(=O)c1c(NC(=O)CCCOc2ccccc2)sc2c1CCC(C)C2 (configuration not stated)	2% (active)
CCCn1c(=O)c2sccc2n2c(CCCC(=O)Nc3ccc(Oc4ccccc4)cc3)nnc12	88%
N#Cc1cnc(SCCc2ccccc2)nc1N	81%
Cc1cc(C)c(NC(=O)Cn2nnc(C(=O)Nc3ccc(F)cc3F)c2N)c(C)c1	81%
CC(C)c1ccc2oc(-c3cccc(NC(=O)c4ccc5c(c4)OCCO5)c3)nc2c1	28% (active)
N#Cc1c2c(c(N3CCOCC3)[nH]c1=S)CCCC2	94%
Cc1ccc(NC(=O)c2oc3ccccc3c2NC(=O)c2cc3ccccc3o2)cc1	94%
O=C(NC1CCCCCC1)C1c2ccccc2C(=O)N1Cc1ccc(F)cc1 (configuration not stated)	111%
O=C(COc1ccccc1-c1nc(-c2ccccc2)no1)Nc1ccccc1[N+](=O)[O-]	31% (active)

Reference: PubChem BioAssay AID463173 (ICCB-Longwood Screening Facility, Harvard Medical School, 2010)
